# Assay results published in PubChem BioAssay (NCI).
# The panel holds about 83,000 compounds, 20% with a hit somewhere; the sample as a whole holds those more often.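 Cell lines were cultured in 96-well plates, exposed to a single compound concentration, and assessed for percent growth 48 hours later.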 Calls of active or inactive are those of the source. How the source made its calls: active means growth percent below 10; inactive means the rest.
# Tested on: COLO 205 colon
# Assay: NCI-60 one-dose screen, 48 h (100 = growth as untreated, 0 = no growth, -100 = all killed)
# Settings: 10 µM unless noted
row,Compound,growth
1,C=CC(=O)Nc1cccc(-c2nc(SC)nc(NCc3ccccc3)c2C#N)c1,98% (inactive)
2,COC(=O)c1ccc2oc(NC(=O)c3ccc(Nc4ccc([N+](=O)[O-])cc4C)c([N+](=O)[O-])c3)nc2c1,107% (inactive)
3,COc1cc(/C=C/c2cc(/C=C/c3ccc(O)c(OC)c3)n(-c3c(Cl)cccc3Cl)c(=O)n2)ccc1O,71.8% (inactive)
4,CSc1nc(Nc2cccc(NC(=O)CCl)c2)c(C#N)c(-c2cccc([N+](=O)[O-])c2)n1,35.9% (inactive)
5,CC(C)(C)N1CCC1CN (stereo not drawn),138% (inactive)
6,Cc1ccc(NC(=O)/C=C/c2ccccc2)c(C(N)=O)c1,-21.2% (active)
7,COc1ccc(-n2nc(C)c3c(Nc4ccc(NC(=O)Nc5cccc(C(F)(F)F)c5)cc4)ncnc32)cc1,-39.2% (active)
8,O=C1OCC2=C1C(c1ccncc1)c1cc3c(cc1N2CCO)OCO3 (stereo not drawn),53.1% (inactive)
9,C#Cc1cccc(NC(=O)c2ccccc2NC(=O)C=C)c1,109% [8.25 µM] (inactive)
10,CCOc1cc2ncc(C#N)c(Nc3ccc(F)c(Cl)c3)c2cc1NC(=O)CC1CCSS1 (stereo not drawn),-73.5% (active)
11,CN(Cc1cc(Cl)cc(Cl)c1O)Cc1cc(Cl)cc(Cl)c1O,99.5% (inactive)
12,CC(=O)O[C@H]1[C@@H]2OC(=O)C(CSc3ccccc3)[C@@H]2C[C@H]2O[C@]2(C)CC/C=C(\C)CCC[C@@H]1C (stereo partly drawn),29.7% (inactive)
13,COc1ccc(/C=N/C2=C(C#N)C(c3ccc(N(C)C)cc3)c3ccc4ccccc4c3O2)cc1 (stereo not drawn),101% (inactive)
14,C[n+]1ccccc1/C=C/c1ccc2cccc(O)c2n1,63.3% (inactive)
15,Cc1nn(-c2ccc(F)cc2)c2ncnc(Oc3ccc(NC(=O)Nc4ccc(Cl)c(C(F)(F)F)c4)cc3)c12,109% (inactive)
16,COc1ccc(C(=O)c2sc3nc(C)cc(C)c3c2N)cc1OC,102% (inactive)
17,C=CC(=O)Nc1cccc(-c2nc(SC)nc(Nc3ccccc3OC)c2C#N)c1,60.9% (inactive)
18,Nc1nc2ncc(CCNc3ccc(C(=O)O)cc3)nc2c(=O)[nH]1,105% (inactive)
19,CCCSc1ccc2nc(NC(=O)OC)[nH]c2c1,5.29% (active)

row,Compound,growth
1,CCCc1cc(=O)n2c(C(=O)Nc3ccc(F)cc3)c(C(=O)Nc3ccc(F)cc3)sc2n1,71.4% [30 µM] (inactive)
2,O=C(/C=C/c1ccccc1)c1ccc(O)c(CN2CCN(c3cc4c(cc3F)c(=O)c(C(=O)O)cn4C3CC3)CC2)c1,89.8% (inactive)
3,CCOC(=O)c1sc2nc(-c3cccc(OC)c3)nc(N3CCOCC3)c2c1C,108% (inactive)
4,CCCCCCCCCCCCC[N+](C)(C)Cc1ccccc1,-91.8% (active)
5,CCCOc1ccc2nc(NC(=O)OC)[nH]c2c1,3.31% (active)
6,Nc1n[nH]c2ccc([C@@H]3Nc4ccc5cn[nH]c5c4[C@H]4C5CCC(C5)[C@@H]34)cc12 (stereo partly drawn),-9.43% (active)
7,O=c1nc2oc3ccc4ccccc4c3cc-2s1,30.4% (inactive)
8,COC(=O)c1cccc(NC(=O)c2ccc(-c3cccc(N)c3)o2)c1,112% (inactive)
9,CCOC(=O)c1c(C)oc2ncnc(N3CCN(C(=S)Nc4ccccc4)CC3)c12,104% (inactive)
10,CCCCN(CCCC)CCCn1c(-c2ccccc2)ccc1-c1ccccc1,61.3% (inactive)
11,CN1CCN(CCCOc2cccc3nc(Nc4ccc(Cl)c(F)c4)ccc23)CC1,-54.7% (active)
12,COc1cccc(/C=N/NC(=O)c2ccccc2Nc2ccnc(C(F)(F)F)c2)c1O,2.9% (active)
13,COc1cc2nc(N3CCCC3)nc(NCc3ccccc3)c2cc1OC,-20.7% (active)
14,COc1cc2c(cc1-c1c(C)noc1C)ncc1nc(-c3ccccn3)n([C@H](C)COC(F)F)c12,29.8% (inactive)
15,COc1cccc(-c2nc3sccn3c2-c2ccnc(NCCCNS(=O)(=O)c3c(Cl)cccc3Cl)c2)c1,55.9% (inactive)
16,N#Cc1c(-c2ccc(Cl)cc2)nc(NN=Cc2ccco2)nc1N1CCOCC1,75.2% (inactive)
17,O=C(Nc1cccc2[nH]c(C(F)(F)F)nc12)c1ccc(-n2cnnn2)cc1,105% (inactive)
18,CC1CCNC(C)C1 (stereo not drawn),105% (inactive)
19,CCN(CC)c1ccc(-c2cc(-c3cc(OC)c(OC)c(OC)c3)nc(N3CCOCC3)c2C#N)cc1,5.62% (active)
